Measured values: the supplement of paper PMC10338343
± gives the standard deviation.

What was measured:
[1] = test system: MILI (PIWIL2) piRISC loaded with L1MC piRNA (26 nt); experiment: pre-steady-state target cleavage rate (min^-1); guide: L1MC piRNA 5'p-UAACUAAAUACUAUGCAAGCUGUAGG; higher = faster piRNA-guided slicing of the target;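 note: 1 nM active piRISC with 0.1 nM target library at 33 °C single turnover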
In short: (§1)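 In this Cleave-'n-Seq assay, uncleaved targets were sequenced and normalised to depth and to weakly complementary targets. They came from a transcribed, DNA-blocked target RNA library […] mixed with 1 nM active affinity-purified piRISC carrying one synthetic guide, with or without 500 nM GTSF1 partner protein, in HEPES–potassium acetate buffer at 33 °C for 0–8 or 0–960 min. After three trials were pooled and k3 was capped at 0.0001 min^-1, the pre-steady-state cleavage rate was obtained from a burst-and-steady-state fit.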

[2] = test system: EfPiwi piRISC loaded with L1MC piRNA (26 nt); experiment: pre-steady-state target cleavage rate (min^-1); auxiliary factor: 500 nM Ephydatia muelleri Gtsf1; guide: L1MC piRNA 5'p-UAACUAAAUACUAUGCAAGCUGUAGG; MIWI and MILI are mouse PIWI proteins and EfPiwi is from a freshwater sponge; tags in brackets are library labels; higher = faster piRNA-guided slicing of the target
In short: as §1

[3] = auxiliary factor: 500 nM mouse GTSF1
[4] = auxiliary factor: none (no GTSF1)

UCCUGGAACAGCGUGCAUAGUAUUUAGUUA
pre-steady-state target cleavage rate [1, 3]: 0.282 ± 0.017
pre-steady-state target cleavage rate [1, 4]: 0.00797 ± 0.0029
pre-steady-state target cleavage rate [2]: 0.0168 ± 0.005

UCCUGGAACAGCUUAGCAUAGUAUUUAGUUA
pre-steady-state target cleavage rate [1, 3]: 0.27 ± 0.019
pre-steady-state target cleavage rate [1, 4]: 0.00815 ± 0.0027
pre-steady-state target cleavage rate [2]: 0.0218 ± 0.0061

UCCUCCUACAGCUUGCAUAGUAUUUAGUUG [g2:g26:cont:t1G]
pre-steady-state target cleavage rate [1, 3]: 0.158 ± 0.016
pre-steady-state target cleavage rate [1, 4]: 0.0087 ± 0.0025
pre-steady-state target cleavage rate [2]: 0.00723 ± 0.0029

UCCUGGAUGAGCCUGCAUAGUAUUUAGUUA
pre-steady-state target cleavage rate [1, 3]: 0.157 ± 0.019
pre-steady-state target cleavage rate [1, 4]: 0.00748 ± 0.0033
pre-steady-state target cleavage rate [2]: 0.032 ± 0.011

UCCUCCUACAGCUUGCAUAGUACUUUAGUUA
pre-steady-state target cleavage rate [1, 3]: 0.216 ± 0.017
pre-steady-state target cleavage rate [1, 4]: 0.00628 ± 0.0027
pre-steady-state target cleavage rate [2]: 0.0115 ± 0.0051

UCCUGGAUGUGCUGGCAUAGUAUUUAGUUA
pre-steady-state target cleavage rate [1, 3]: 0.118 ± 0.012
pre-steady-state target cleavage rate [1, 4]: 0.0112 ± 0.0037
pre-steady-state target cleavage rate [2]: 0.00525 ± 0.0029

UCCUGGAACACCUUGCAUUGUAUUUAGUUA
pre-steady-state target cleavage rate [1, 3]: 0.14 ± 0.018
pre-steady-state target cleavage rate [1, 4]: 0.00474 ± 0.0027
pre-steady-state target cleavage rate [2]: 0.00411 ± 0.0026

UCCUGCCACAGCUUGCAUAGUAUUUAGUUA
pre-steady-state target cleavage rate [1, 3]: 0.331 ± 0.025
pre-steady-state target cleavage rate [1, 4]: 0.0105 ± 0.003
pre-steady-state target cleavage rate [2]: 0.0631 ± 0.017

UCCUCCUACAGCUUGCAUAGUAUUUUAGUUA
pre-steady-state target cleavage rate [1, 3]: 0.273 ± 0.019
pre-steady-state target cleavage rate [1, 4]: 0.0124 ± 0.0038
pre-steady-state target cleavage rate [2]: 0.0456 ± 0.014

UCCUGGAUCAGCUUGCAUAGUAUUUAGUAUA
pre-steady-state target cleavage rate [1, 3]: 0.233 ± 0.021
pre-steady-state target cleavage rate [1, 4]: 0.00809 ± 0.0032
pre-steady-state target cleavage rate [2]: 0.0115 ± 0.0043

UCCUGGAUCAGCUGGCAUAGUAUUUAGUUA
pre-steady-state target cleavage rate [1, 3]: 0.253 ± 0.023
pre-steady-state target cleavage rate [1, 4]: 0.00736 ± 0.0024
pre-steady-state target cleavage rate [2]: 0.0104 ± 0.0026

UCCUGGUAGUCCUUGCAUAGUAUUUAGUAA
pre-steady-state target cleavage rate [1, 3]: 0.113 ± 0.025
pre-steady-state target cleavage rate [1, 4]: 0.00362 ± 0.003
pre-steady-state target cleavage rate [2]: 0.00627 ± 0.0035

UCCUGGUACAGCUUGCAUAGUAUUUUGUUA
pre-steady-state target cleavage rate [1, 3]: 0.118 ± 0.024
pre-steady-state target cleavage rate [1, 4]: 0.00398 ± 0.0037
pre-steady-state target cleavage rate [2]: 0.00618 ± 0.003

UCCUGGAACAGCUUGCAAGUAUUUAGUUA
pre-steady-state target cleavage rate [1, 3]: 0.141 ± 0.013
pre-steady-state target cleavage rate [1, 4]: 0.00614 ± 0.0021
pre-steady-state target cleavage rate [2]: 0.00284 ± 0.0019

UCCUGGUACAGCUUCGAUAGUAUUUAGUUA
pre-steady-state target cleavage rate [1, 3]: 0.187 ± 0.025
pre-steady-state target cleavage rate [1, 4]: 0.00848 ± 0.0025
pre-steady-state target cleavage rate [2]: 0.00411 ± 0.0026

UCCUCCUUCAGCUUGCAUAGUUUUUAGUUA
pre-steady-state target cleavage rate [1, 3]: 0.0603 ± 0.0091
pre-steady-state target cleavage rate [1, 4]: 0.00556 ± 0.0016
pre-steady-state target cleavage rate [2]: 0.00713 ± 0.0023

UCCUGGAUCUGCUUGCAAAGUAUUUAGUUA
pre-steady-state target cleavage rate [1, 3]: 0.0598 ± 0.013
pre-steady-state target cleavage rate [1, 4]: 0.0085 ± 0.0023
pre-steady-state target cleavage rate [2]: 0.0405 ± 0.011

UCCUCCUACAGGUUGCAUAGUAUUUAGUUA
pre-steady-state target cleavage rate [1, 3]: 0.264 ± 0.013
pre-steady-state target cleavage rate [1, 4]: 0.00924 ± 0.0019
pre-steady-state target cleavage rate [2]: 0.0556 ± 0.013

UCCUCCAUCAGCUUGCAUAGUAUUUAGUAA
pre-steady-state target cleavage rate [1, 3]: 0.165 ± 0.024
pre-steady-state target cleavage rate [1, 4]: 0.00315 ± 0.0022
pre-steady-state target cleavage rate [2]: 0.00678 ± 0.003

UCCUGCUAGUGCUUGCAUAGUAUUUAGUUA
pre-steady-state target cleavage rate [1, 3]: 0.0937 ± 0.017
pre-steady-state target cleavage rate [1, 4]: 0.00303 ± 0.0022
pre-steady-state target cleavage rate [2]: 0.00363 ± 0.0014

UCCUGGAUGAGCUCGCAUAGUAUUUAGUUA
pre-steady-state target cleavage rate [1, 3]: 0.241 ± 0.017
pre-steady-state target cleavage rate [1, 4]: 0.0047 ± 0.0035
pre-steady-state target cleavage rate [2]: 0.0143 ± 0.0042

UCCUGGAUGAGCUUGCAUAGUAAUUAGUUA
pre-steady-state target cleavage rate [1, 3]: 0.184 ± 0.018
pre-steady-state target cleavage rate [1, 4]: 0.00598 ± 0.0024
pre-steady-state target cleavage rate [2]: 0.0154 ± 0.0044

UCCUCCUUCAGCUUGCAUUGUAUUUAGUUA
pre-steady-state target cleavage rate [1, 3]: 0.226 ± 0.019
pre-steady-state target cleavage rate [1, 4]: 0.00662 ± 0.002
pre-steady-state target cleavage rate [2]: 0.0307 ± 0.0077

UCCUGGAUCAGCUAGCAUAGUAUUUAGUAA
pre-steady-state target cleavage rate [1, 3]: 0.219 ± 0.012
pre-steady-state target cleavage rate [1, 4]: 0.00665 ± 0.0023
pre-steady-state target cleavage rate [2]: 0.00362 ± 0.0032

UCCUCCUACACGAUGCAUAGUAUUUAGUAA
pre-steady-state target cleavage rate [1, 3]: 0.194 ± 0.026
pre-steady-state target cleavage rate [1, 4]: 0.00362 ± 0.0022
pre-steady-state target cleavage rate [2]: 0.00453 ± 0.0027

UCCUCCUACAGCUUGGCAUAGUAUUUAGUUA
pre-steady-state target cleavage rate [1, 3]: 0.338 ± 0.057
pre-steady-state target cleavage rate [1, 4]: 0.00447 ± 0.0021
pre-steady-state target cleavage rate [2]: 0.0133 ± 0.0047

UCCUGGAACAGUUGCAUAGUAUUUAGUUA
pre-steady-state target cleavage rate [1, 3]: 0.2 ± 0.014
pre-steady-state target cleavage rate [1, 4]: 0.00668 ± 0.0022
pre-steady-state target cleavage rate [2]: 0.0543 ± 0.013

UCCUGGAACAGCUUGCAUGUAUUUAGUUA
pre-steady-state target cleavage rate [1, 3]: 0.083 ± 0.014
pre-steady-state target cleavage rate [1, 4]: 0.00308 ± 0.0027
pre-steady-state target cleavage rate [2]: 0.00314 ± 0.0027

UCCUGGAUCAGGAUGCAUAGUAUUUAGUUA
pre-steady-state target cleavage rate [1, 3]: 0.156 ± 0.012
pre-steady-state target cleavage rate [1, 4]: 0.00724 ± 0.0018
pre-steady-state target cleavage rate [2]: 0.0121 ± 0.0027

UCCUGCUACAGCUUGCCUAGUAUUUAGUUA
pre-steady-state target cleavage rate [1, 3]: 0.222 ± 0.015
pre-steady-state target cleavage rate [1, 4]: 0.0074 ± 0.0022
pre-steady-state target cleavage rate [2]: 0.00702 ± 0.0018

UCCUGCUACUCCUUGCAUAGUAUUUAGUUA
pre-steady-state target cleavage rate [1, 3]: 0.262 ± 0.015
pre-steady-state target cleavage rate [1, 4]: 0.0091 ± 0.0024
pre-steady-state target cleavage rate [2]: 0.0106 ± 0.004

UCCUCGAUCAGCUUGCAUAGUAUUUAGUUA
pre-steady-state target cleavage rate [1, 3]: 0.316 ± 0.017
pre-steady-state target cleavage rate [1, 4]: 0.0102 ± 0.0027
pre-steady-state target cleavage rate [2]: 0.121 ± 0.023

UCCUGGAACAGCAUGCAAAGUAUUUAGUUA
pre-steady-state target cleavage rate [1, 3]: 0.129 ± 0.014
pre-steady-state target cleavage rate [1, 4]: 0.00836 ± 0.0026
pre-steady-state target cleavage rate [2]: 0.0163 ± 0.0061

UCCUGCUUCACCUUGCAUAGUAUUUAGUUA
pre-steady-state target cleavage rate [1, 3]: 0.228 ± 0.027
pre-steady-state target cleavage rate [1, 4]: 0.00696 ± 0.0025
pre-steady-state target cleavage rate [2]: 0.0076 ± 0.0034

UCCUGGAACAGCUUGCAAAGUAUUAAGUUA
pre-steady-state target cleavage rate [1, 3]: 0.0867 ± 0.015
pre-steady-state target cleavage rate [1, 4]: 0.00516 ± 0.0022
pre-steady-state target cleavage rate [2]: 0.00406 ± 0.003

UCCUGGAUCAGCUGCAUAGUAUUUAGUUA
pre-steady-state target cleavage rate [1, 3]: 0.25 ± 0.015
pre-steady-state target cleavage rate [1, 4]: 0.00821 ± 0.0027
pre-steady-state target cleavage rate [2]: 0.0152 ± 0.0053

UCCUGCUACUCGUUGCAUAGUAUUUAGUUA
pre-steady-state target cleavage rate [1, 3]: 0.242 ± 0.014
pre-steady-state target cleavage rate [1, 4]: 0.0082 ± 0.0022
pre-steady-state target cleavage rate [2]: 0.00936 ± 0.0038

UCCUGGAACAGCUUCGCAUAGUAUUUAGUUA
pre-steady-state target cleavage rate [1, 3]: 0.237 ± 0.016
pre-steady-state target cleavage rate [1, 4]: 0.00647 ± 0.0022
pre-steady-state target cleavage rate [2]: 0.0367 ± 0.008

UCCUGGUACAGGAAGCAUAGUAUUUAGUUA
pre-steady-state target cleavage rate [1, 3]: 0.223 ± 0.025
pre-steady-state target cleavage rate [1, 4]: 0.00538 ± 0.0026
pre-steady-state target cleavage rate [2]: 0.00248 ± 0.0023

UCCUGGAACAGCUUGCAAAGUAUUUAGAUA
pre-steady-state target cleavage rate [1, 3]: 0.085 ± 0.014
pre-steady-state target cleavage rate [1, 4]: 0.00298 ± 0.0022
pre-steady-state target cleavage rate [2]: 0.0036 ± 0.0024

UCCUGGAUGAGCAUGCAUAGUAUAUAGUUA
pre-steady-state target cleavage rate [1, 3]: 0.213 ± 0.022
pre-steady-state target cleavage rate [1, 4]: 0.00752 ± 0.0029
pre-steady-state target cleavage rate [2]: 0.00333 ± 0.0032

UCCUGGUACAGGUUGCAUAGUAUUUAGUAA
pre-steady-state target cleavage rate [1, 3]: 0.287 ± 0.04
pre-steady-state target cleavage rate [1, 4]: 0.00626 ± 0.0028
pre-steady-state target cleavage rate [2]: 0.00428 ± 0.0022

UCCUGCUACAGCGUGCAUAGUAUUUAGUUA
pre-steady-state target cleavage rate [1, 3]: 0.296 ± 0.02
pre-steady-state target cleavage rate [1, 4]: 0.00602 ± 0.0024
pre-steady-state target cleavage rate [2]: 0.0101 ± 0.0026

UCCUGGAACAGAUUGCAUAGUAUUUAGUUA
pre-steady-state target cleavage rate [1, 3]: 0.284 ± 0.012
pre-steady-state target cleavage rate [1, 4]: 0.0113 ± 0.0023
pre-steady-state target cleavage rate [2]: 0.0572 ± 0.014

UCCUGGAUGAGCUGUGCAUAGUAUUUAGUUA
pre-steady-state target cleavage rate [1, 3]: 0.191 ± 0.013
pre-steady-state target cleavage rate [1, 4]: 0.0151 ± 0.0044
pre-steady-state target cleavage rate [2]: 0.0255 ± 0.0063

UCCUCCGUACAGCUUGCAUAGUAUUUAGUUA
pre-steady-state target cleavage rate [1, 3]: 0.272 ± 0.014
pre-steady-state target cleavage rate [1, 4]: 0.0094 ± 0.0023
pre-steady-state target cleavage rate [2]: 0.0578 ± 0.018
